# Data as given in PubChem BioAssay (NCI).
# Values joined by “and” are separate entries in the source; they are usually repeats but may differ in a detail not shown here. Identical values can stand only once. Compounds without any hit were thinned out: in the full panel of roughly 83,000, 20% have a hit.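 Single-dose data. Exposure time 48 hours. Values below 10 considered active.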 A number with no mark means an inactive call. Active and inactive are the calls of the source.
# Tested on: MDA-MB-468 breast
# Assay: NCI-60 one-dose screen, 48 h (100 = growth as untreated, 0 = no growth, -100 = all killed)
# Conditions: 10 µM unless noted
row,SMILES,growth
1,CCN(CC)CCNC(=O)n1cc(-c2ccncc2)c(-c2ccc(Cl)c(OC)c2)n1,88.3%
2,COc1ccc(C2CC(c3ccc(OC)c(OC)c3)=NN2C(=O)c2cc(OC)c(OC)c(OC)c2)c(OC)c1 (stereo not drawn),53.6%
3,CCOc1cccc(NC2=C(Br)C(=O)C(C)=C(C)C2=O)c1,-65.7% (active)
4,CCCCCCCO,96.4%
5,CC1=C(O)C(=O)CC1,104%
6,CC1(C)C(=O)/C(=C\c2cccnc2)C[C@]2(C)[C@H]3CC[C@@H]4[C@@H](C(=O)/C=C/c5ccncc5)CC[C@@]4(C)[C@]3(C)CC[C@@H]12,-5.14% (active)
7,Cc1cccc(/C=C\C(=O)c2ccc(Cl)cc2)c1,106% and 90.9%
8,Cn1ccnc1C(=O)/C=C/c1ccc(CC(=O)Nc2ccc(C(F)(F)F)cc2)cc1,-6.59% (active)
9,Cn1cnc([N+](=O)[O-])c1S(=O)(=O)Oc1cccc2ccccc12,58.9%
10,COc1ccc(CN2C(=O)/C(=C/c3nc(CO)cs3)SC2=S)cc1,31.7%
11,CC1=C(C)C(=O)OC([C@](C)(O)[C@]2(O)CC[C@@]3(O)[C@@H]4C[C@H]5O[C@]56CC=CC(=O)[C@]6(C)[C@H]4CC[C@]23COC(=O)c2ccc(C)o2)C1 (stereo partly drawn),-55.6% (active)
12,Nc1c(C(=O)c2ccc(Br)cc2)sc2nc3c(cc12)CCCC3,79.1%
13,COc1cc2c(Nc3ccc(-c4ccc(N)cc4)cc3)ncnc2c(OC)c1OC,71.9%
14,COc1cc(-c2cc(/C=C3\C(=O)Nc4ccc(Cl)cc43)[nH]n2)cc(OC)c1OC,67.7%
15,CC(C)(C)n1nc(C2CC2)c(Br)c1NC(=O)c1ccccc1F,114%
16,NS(=O)(=O)c1cccc(NC(=O)C(=O)C2C(=O)Nc3ccccc32)c1 (stereo not drawn),101%
17,O=C1c2ccccc2-c2ccccc2C1(Cl)Cl,-86.6% (active)
18,COC(=O)c1cccc(NC2=CC(=O)C(C)=C(C)C2=O)c1,65.9%
19,CC1(C)CC(=O)C(c2c(-c3ccccc3)[nH]c3[nH]c(=S)[nH]c(=O)c23)=C(O)C1,109%

row,SMILES,growth
1,Clc1cccc(C2Cc3cnccc3-c3[nH]c4ccncc4c32)c1 (stereo not drawn),5.96% (active)
2,CC[C@H](CC[C@@H](C)[C@H]1CC[C@H]2[C@@H]3CC=C4C[C@@H](OCCc5nn[nH]n5)CC[C@]4(C)[C@H]3CC[C@]12C)C(C)C,118%
3,COc1cc(C(=O)N/N=C/c2ccc(N(C)C)cc2)cc(OC)c1OC,-12.5% (active)
4,Cc1cn(-c2cc(NC(=O)c3ccc(C)c(Nc4nccc(-c5cccnc5)n4)c3)cc(C(F)(F)F)c2)cn1,37.2%
5,CCOC(=O)/C=C1\SC(=Nc2ccc(C#N)cc2)N(CCN2C(=O)/C(=C/C(=O)OCC)SC2=Nc2ccc(C#N)cc2)C1=O,55.3%
6,CN(C)CCCn1c2c(c3cnccc3c1=O)C(=O)c1ccccc1-2,-1.59% (active)
7,CCN1CC(=O)N(/N=C2\C(=O)Nc3ccccc32)C1=S,73.1%
8,CC(=O)Oc1c2c(nc3c1c1ccccc1n3Cc1ccccc1)-c1ccccc1C2,92.2%
9,S=C1SCN(Cc2ccccc2)CN1Cc1ccccc1,38.5%
10,CC(C)=CCC[C@](C)(O)[C@H]1CC[C@]2(C)[C@@H]1CC[C@@H]1[C@@]3(C)C/C(=C/c4cccc([N+](=O)[O-])c4)C(=O)C(C)(C)[C@@H]3CC[C@]12C,84.3%
11,COc1ccc(-c2c3c(N)c4c(nc3nc3c2c(C)nn3-c2ccccc2)CCCCC4)cc1,76%
12,CN1CCN(CCOc2ccc(-c3cnc4c(-c5cccc(F)c5)cnn4c3)cc2)CC1,65.4%
13,N#CC1=C(N)Oc2ccc3ccccc3c2C1c1ccccc1 (stereo not drawn),12.7%
14,O=c1c2cc(Br)cc(Br)c2nc(-c2ccc(Cl)cc2)n1/N=C/c1cccc(F)c1,62.6%
15,OC(CNc1ccnc2cc(Cl)ccc12)CNc1ccnc2cc(Cl)ccc12,-67.9% (active)
16,CNC(=O)c1ccccc1Nc1nc(Nc2cc(OC)c(OC)c(OC)c2)ncc1Br,-46.6% (active)
17,COc1cccc(Cn2c(-c3nonc3N)nc3ccccc32)c1,-12.2% (active)
18,Nc1ncnc2c1C(c1ccc([N+](=O)[O-])cc1)c1sc3c(F)cccc3c1O2 (stereo not drawn),-15% (active)
19,CN(C)CCCOc1c2ccc(Cl)cc2nc2c1oc1ccc(Cl)cc12,-48% (active)
